Counter-ions that a name gives are not always drawn.
These compounds were tested on Klebsiella aerogenes DSM 30053 (assay: fold change of Cadaverine concentration vs plate DMSO controls (fold change (ratio)); higher = more amine produced, active = hit call of the paper (significant change in both replicates, either direction)). Conditions: incubation time: 27 h, anaerobic, 37 °C;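 for the amine columns active = adjusted P below 0.05 in both replicates with a change the same way and a mean fold change under 0.8 or over 1.25; inactive = the rest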.
How it was run: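 Amine values are fold changes relative to DMSO-only wells on the same plate. They derive from 27 h, 37 °C anaerobic mGAM cultures of four gut bacterial strains in 80 µL wells, dosed at 20 µM final, or 50 µM final for sweeteners. Extraction of the whole culture, LC–triple-quadrupole MS in dynamic MRM mode, external calibration curves and within-batch drift correction were used, with 2 biological replicates averaged.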

Fold change of Cadaverine concentration, inactive:
CC(=O)OCC(CCn1cnc2cnc(N)nc21)COC(C)=O [Famciclovir] (20 µM) 0.979
COC(c1ccccc1)(c1ccccc1)[C@H](Oc1nc(C)cc(C)n1)C(=O)O [Ambrisentan] (20 µM) 0.997
C[C@H](CCC(=O)O)[C@H]1CC[C@H]2[C@@H]3[C@@H](O)C[C@@H]4C[C@H](O)CC[C@]4(C)[C@H]3CC[C@]12C [Urosiol] (20 µM) 1.05
C=C(CC)C(=O)c1ccc(OCC(=O)O)c(Cl)c1Cl [Ethacrynic acid] (20 µM) 0.999
C[C@]12CC[C@@H]3c4ccc(O)cc4CC[C@H]3[C@@H]1C[C@@H](O)[C@@H]2O [Estriol] (20 µM) 1.02
Cc1cc2cc3c(C)cc(=O)oc3c(C)c2o1 [Trioxsalen] (20 µM) 0.985
O=C(Nc1cccc2c(=O)cc(-c3nnn[nH]3)oc12)c1ccc(OCCCCc2ccccc2)cc1 [Pranlukast] (20 µM) 1.02
C[N+]1(C)CCC(OC(=O)C(O)(c2ccccc2)C2CCCC2)C1 (configuration not stated) [Glycopyrrolate bromide] (20 µM) 1.01
CC(C)(O)c1ccccc1CC[C@@H](SCC1(CC(=O)O)CC1)c1cccc(/C=C/c2ccc3ccc(Cl)cc3n2)c1 [Montelukast] (20 µM) 1.01
C[C@@H]1C[C@H]2[C@@H]3C[C@H](F)C4=CC(=O)C=C[C@]4(C)[C@@]3(Cl)[C@@H](O)C[C@]2(C)[C@H]1C(=O)COC(=O)C(C)(C)C [Clocortolone pivalate] (20 µM) 0.997
CCOC(=O)C1=C[C@]2(CC)CCCN3CCc4c(n1c1ccccc41)[C@@H]32 [Vinpocetine] (20 µM) 1.02
Clc1ccccc1C(c1ccccc1)(c1ccccc1)n1ccnc1 [Clotrimazole] (20 µM) 1.01
CC(C[N+](C)(C)C)OC(N)=O (configuration not stated) [Bethanechol chloride] (20 µM) 1
C=CC(N)CCC(=O)O (configuration not stated) [Vigabatrin hydrochloride] (20 µM) 1.03
C=C1C[C@@]23CC[C@H]4[C@@](C)(CCC[C@@]4(C)C(=O)O[C@@H]4O[C@H](CO)[C@@H](O)[C@H](O)[C@H]4O)[C@@H]2CC[C@]1(O[C@@H]1O[C@H](CO)[C@@H](O)[C@H](O)[C@H]1O[C@@H]1O[C@H](CO)[C@@H](O)[C@H](O)[C@H]1O)C3 [Stevioside] (50 µM) 1.1
CCCN(CCC)C(=O)C(CCC(=O)O)NC(=O)c1ccccc1 (configuration not stated) [Proglumide] (20 µM) 1.01
CN1CCC(=C2c3ccccc3CC(=O)c3sccc32)CC1 [Ketotifen fumarate] (20 µM) 1.01
Cc1ccc(-c2ncc(Cl)cc2-c2ccc(S(C)(=O)=O)cc2)cn1 [Etoricoxib] (20 µM) 1.03
C[C@@H](O)[C@H]1C(=O)N2C(C(=O)O)=C(S[C@@H]3CN[C@H](C(=O)N(C)C)C3)[C@H](C)[C@H]12 [Meropenem] (20 µM) 1.11
CC(C)(C)c1ccc(C(O)CCCN2CCC(C(O)(c3ccccc3)c3ccccc3)CC2)cc1 (configuration not stated) [Terfenadine] (20 µM) 1.01
CC(NN)c1ccccc1 (configuration not stated) [Mebanazine] (20 µM) 0.998
OCCN1CCN(CC/C=C2/c3ccccc3Sc3ccc(C(F)(F)F)cc32)CC1 [Flupentixol dihydrochloride cis-(Z)] (20 µM) 1.02
C#CCN(C)CCCOc1ccc(Cl)cc1Cl [Clorgyline hydrochloride] (20 µM) 0.991
CN(C)C(=O)C(CCN1CCC(O)(c2ccc(Cl)cc2)CC1)(c1ccccc1)c1ccccc1 [Loperamide hydrochloride] (20 µM) 1.02
CC[N+](CC)(CC(=O)Nc1c(C)cccc1C)Cc1ccccc1 [Denatonium benzoate] (20 µM) 1
COc1cc(C)c(/C=C/C(C)=C/C=C/C(C)=C/C(=O)O)c(C)c1C [Acitretin] (20 µM) 1.01
Nc1ccn([C@@H]2O[C@H](CO)[C@@H](O)[C@@H]2O)c(=O)n1 [Cytarabine] (20 µM) 1.01

— the supplement of paper PMC12494721
